Laboratory results from PubChem BioAssay AID1159580 (chemical genetic matrix, 2015).
Values joined by “and” are separate entries in the source; they are usually repeats but may differ in a detail not shown here. Identical values can stand only once. Hit rate of the full screen: of about 5,500 compounds, about 2,000 (36%) were called active. Another 18% or so got no clear call; they are omitted. Cut-off read from the data, not from the text of the source: active = normalized growth mostly below about 0.91 (no sharp cut-off); inconclusive = no clear call, values can overlap the other calls; inactive = mostly above about 0.92. Some of the results follow.

Test: chemical genetic growth profiling, strain panel (AID 1159580);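 note: tested at 20 µM; growth read once vehicle control cultures reached saturation at 30 °C; 1 = growth at the plate median or of vehicle wells; lower values mean less growth of the strain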
Settings: S. cerevisiae deletion strains, growth OD

Measured: normalized growth

CC[N+](C)(C)c1cccc(O)c1
inactive: locus YAL013W, strain DEP1, stronger effect = lower value 0.992 and 1.06 | locus YAL021C, strain ccr4, stronger effect = lower value 1.02 | locus YAL026C, strain drs2, stronger effect = lower value 0.993 | locus YAL030W, strain snc1, stronger effect = lower value 1.01 | locus YAL040C, strain CLN3, stronger effect = lower value 0.997 | locus YBL061C, strain skt5, stronger effect = lower value 1 | locus YBR009C, strain hhf1, stronger effect = lower value 0.964 | locus YBR021W, strain FUR4, stronger effect = lower value 0.996 | locus YBR023C, strain chs3, stronger effect = lower value 1.02 | locus YBR171W, strain sec66, stronger effect = lower value 1 | locus YBR229C, strain ROT2, stronger effect = lower value 0.983 | locus YBR231C, strain swc5, stronger effect = lower value 1.03 | locus YBR279W, strain paf1, stronger effect = lower value 1.01 | locus YCL011C, strain gbp2, stronger effect = lower value 1.02 | locus YCL016C, strain dcc1, stronger effect = lower value 1.02 | locus YCL029C, strain bik1, stronger effect = lower value 0.966 | locus YCL061C, strain MRC1 (second series), stronger effect = lower value 1 | locus YCL061C, strain MRC1, stronger effect = lower value 1.02 | locus YCL069W, strain vba3, stronger effect = lower value 1.01 | locus YCR088W, strain abp1, stronger effect = lower value 1.01 | locus YDL005C, strain med2, stronger effect = lower value 1.02 | locus YDL035C, strain GPR1, stronger effect = lower value 1.01 | locus YDL040C, strain nat1, stronger effect = lower value 1.01 | locus YDL074C, strain BRE1, stronger effect = lower value 0.984 | locus YDL101C, strain DUN1, stronger effect = lower value 0.979 | locus YDL134C, strain PPH21, stronger effect = lower value 0.984 | locus YDL185W, strain tfp1, stronger effect = lower value 0.972 | locus YDL192W, strain arf1, stronger effect = lower value 0.992 | locus YDR001C, strain nth1, stronger effect = lower value 1 | locus YDR069C, strain doa4, stronger effect = lower value 1.02 | locus YDR101C, strain arx1, stronger effect = lower value 0.966 | locus YDR137W, strain rgp1, stronger effect = lower value 1.04 | locus YDR150W, strain NUM1, stronger effect = lower value 0.996 and 1 | locus YDR159W, strain sac3, stronger effect = lower value 0.993 | locus YDR162C, strain NBP2, stronger effect = lower value 0.999 | locus YDR195W, strain ref2 1.01 | locus YDR297W, strain sur2, stronger effect = lower value 1.01 | locus YDR318W, strain mcm21, stronger effect = lower value 0.971 | locus YDR334W, strain swr1, stronger effect = lower value 1.01 | locus YDR335W, strain msn5, stronger effect = lower value 1.01 | locus YDR363W, strain ESC2, stronger effect = lower value 1.01 | locus YDR388W, stronger effect = lower value 0.978 | locus YDR392W, strain spt3, stronger effect = lower value 0.92 | locus YDR502C, strain sam2, stronger effect = lower value 0.975 | locus YEL003W, strain gim4, stronger effect = lower value 0.995 | locus YEL037C, strain rad23, stronger effect = lower value 0.999 | locus YEL061C, strain CIN8 (second series), stronger effect = lower value 1.01 | locus YEL061C, strain CIN8, stronger effect = lower value 0.994 | locus YER002W, strain NOP16, stronger effect = lower value 0.998 | locus YER015W, strain faa2, stronger effect = lower value 0.999 | locus YER016W, strain bim1, stronger effect = lower value 1.01 | locus YER110C, stronger effect = lower value 0.97 | locus YER111C, strain swi4, stronger effect = lower value 0.998 | locus YER155C, strain BEM2 (second series), stronger effect = lower value 1.02 | locus YER155C, strain BEM2, stronger effect = lower value 0.949 | locus YER167W, strain BCK2, stronger effect = lower value 0.995 | locus YFR010W, strain ubp6, stronger effect = lower value 1 | locus YGL078C, strain dbp3, stronger effect = lower value 0.982 | locus YGL086W, strain mad1, stronger effect = lower value 1 | locus YGL167C, strain pmr1, stronger effect = lower value 1.01 | locus YGL173C, strain kem1, stronger effect = lower value 1.02 | locus YGL227W, strain vid30, stronger effect = lower value 1.02 | locus YGL240W, strain doc1, stronger effect = lower value 1.03 | locus YGL248W, strain PDE1, stronger effect = lower value 0.997 | locus YGL253W, strain hxk2, stronger effect = lower value 1.02 | locus YGR078C, strain PAC10, stronger effect = lower value 0.995 and 0.986 | locus YGR135W, strain pre9, stronger effect = lower value 0.973 | locus YGR229C, strain SMI1, stronger effect = lower value 1.01 | locus YGR252W, strain gcn5, stronger effect = lower value 1.06 | locus YHR013C, strain ard1, stronger effect = lower value 1.06 | locus YHR027C, strain rpn1, stronger effect = lower value 1.01 | locus YHR030C, strain SLT2, stronger effect = lower value 0.988 and 1.01 | locus YHR079C, strain IRE1 (second series), stronger effect = lower value 0.982 | locus YHR079C, strain IRE1, stronger effect = lower value 0.99 | locus YHR094C, strain hxt1, stronger effect = lower value 0.976 | locus YHR129C, strain ARP1, stronger effect = lower value 0.987 | locus YHR142W, strain chs7, stronger effect = lower value 1 | locus YHR200W, strain rpn10, stronger effect = lower value 0.968 | locus YIL066C, strain RNR3, stronger effect = lower value 0.985 | locus YIL073C, strain SPO22, stronger effect = lower value 0.982 | locus YIL125W, strain kgd1, stronger effect = lower value 0.997 | locus YIR030C, strain dcg1, stronger effect = lower value 0.974 | locus YJL092W, strain hpr5, stronger effect = lower value 1.01 | locus YJL095W, strain BCK1 (second series), stronger effect = lower value 1.01 | locus YJL095W, strain BCK1, stronger effect = lower value 0.973 and 1.02 | locus YJL115W, strain asf1, stronger effect = lower value 1.01 | locus YJL129C, strain trk1, stronger effect = lower value 1.02 | locus YJL134W, strain LCB3, stronger effect = lower value 0.991 | locus YJL154C, strain vps35, stronger effect = lower value 1 | locus YJL164C, strain tpk1, stronger effect = lower value 0.996 | locus YJL166W, strain qcr8, stronger effect = lower value 1.04 | locus YJL168C, strain set2, stronger effect = lower value 0.979 | locus YJL187C, strain SWE1 (second series), stronger effect = lower value 0.977 | locus YJL187C, strain SWE1, stronger effect = lower value 1.01 | locus YJR043C, strain POL32, stronger effect = lower value 0.984 | locus YJR066W, strain TOR1, stronger effect = lower value 0.931
